hgDAF12 agonist: agonists of H. glycines DAF-12 nuclear receptor. 370,000 compounds, 1.8% hits. HEK293 GAL4-hgDAF12 UAS-luciferase reporter, agonist luminescence; normalized to butyrate control. AID 687014. activation, % at 6.8 µM;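 active = activation above a cutoff set at the mean of all screened compounds plus 3 SD, cut at about 10% in these data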;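 also: 0% = DMSO wells and 100% = sodium butyrate wells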
hcDAF-12 act: activates DAF-12 receptor from parasite H. contortus | HEK293 hcDAF-12 lit1-tk-luc reporter, luminescence; 0% DMSO, 100% Δ7-dafachronic acid | activation, % at 6.8 µM | 370,000 compounds, 1.4% hits | AID 652067;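 active = activation above the mean of all tested compounds plus 3 SD, cut at about 5.5% in these data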;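 also: 100% = response to 3 µM Δ7-dafachronic acid high control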
ssDAF12 agonist: activates DAF-12 receptor from parasite S. stercoralis. activation, % at 6.8 µM. HEK293 ssDAF-12/GRIP1 lit1-tk-luc reporter, luminescence; % of 3 µM dafachronic acid response. 370,000 compounds, 1% hits;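 active = activation above the mean over all tested compounds plus 3 SD, cut at about 0.9% in these data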;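 also: 0% = DMSO-only wells and 100% = 3 µM delta7-dafachronic acid wells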
DAX1 inh-1: NR0B1 (DAX1) inhibition | P51843 | HEK293 Gal4-DAX1 luciferase reporter, luminescence | inhibition, % at 6.75 µM | 340,000 compounds, 0.99% hits | AID 504766;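 active = inhibition above the mean over all tested compounds plus 3 SD, cut at about 4.2% in these data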;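 also: 0% = DAX1-transfected cells with DMSO and 100% = empty-vector control cells with DMSO; inhibition shows as a rise in luminescence from relieved DAX1 repression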
Target sequence (P51843 207-470 limits assumed): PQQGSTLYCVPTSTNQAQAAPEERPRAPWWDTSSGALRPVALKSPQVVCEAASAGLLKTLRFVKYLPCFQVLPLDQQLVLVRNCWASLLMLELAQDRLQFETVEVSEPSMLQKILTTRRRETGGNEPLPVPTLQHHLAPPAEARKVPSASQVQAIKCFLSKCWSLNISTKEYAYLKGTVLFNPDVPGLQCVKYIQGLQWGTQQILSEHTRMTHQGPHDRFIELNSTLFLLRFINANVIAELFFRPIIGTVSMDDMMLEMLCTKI
DAX1 inh-2: inhibitors of DAX1 repression of SF-1 activated StAR promoter; HEK293T StAR-luciferase reporter, SF-1/DAX-1 repression relief; inhibition, % at 6.8 µM; 370,000 compounds, 1.1% hits;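 active = inhibition above the mean over all tested compounds plus 3 SD, cut at about 3.6% in these data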;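 also: 0% = DAX-1 cells with DMSO and 100% = cells lacking DAX-1 with DMSO; higher inhibition means more luminescence from relief of DAX-1 repression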
Active calls of the source: *; / = no result given. A selection: hits, their analogues and other compounds. The true share with any hit is near 4.1%.

SMILES	hgDAF12 agonist	hcDAF-12 act	ssDAF12 agonist	DAX1 inh-1	DAX1 inh-2
O=C(Nc1sc2c(c1C(=O)O)CCCCC2)c1cccs1	10.3	4.5	1.0*	2.5	2.5
Nc1[nH]c2ccccc2c1C(=O)NC1CC1	3.7	2.2	0.1	/	0.3
COc1ccccc1C(=O)NC1CCCCN(Cc2ccc(C)cc2)C1=O (stereo unspecified)	1.4	0.7	-1.1	/	-0.6
COC(=O)c1ccc(-c2ccc(F)cc2)nc1C	11.9*	2.2	0.2	2.0	1.4
Cc1ccccc1CN1[C@@H](C)[C@H](c2ccccc2)Oc2cccc(N3CCCC3)c2S1(=O)=O	0.6	1.3	-1.2	/	1.6
CC(C)[C@H](NC(=O)[C@@H](N)Cc1ccccc1)C(=O)N1CCC2CCN(Cc3ccccc3)CC21 (stereo partly specified)	-2.1	0.9	-1.4	/	-1.2
Cc1ccc(C)c(OCc2cc(C(=O)N3CCN(C4CCCCC4)CC3)no2)c1	3.0	2.7	-0.5	0.5	0.6
c1ccc(CNC2CCC23CCC(c2ccccc2)CC3)cc1 (stereo unspecified)	-0.1	-2.4	-1.7	/	-0.4
CCN(CC)c1ccc([C@H]2[C@@H]3CCCC[C@]3(O)CCN2CC(=O)NCc2ccco2)cc1	0.0	-2.1	-1.4	4.7*	-0.1
COC(=O)C1CN(Cc2ccccc2)CCS(=O)(=O)N1Cc1ccc(C)cc1 (stereo unspecified)	-3.4	-2.3	-1.7	/	-1.6
CCCCNC(=S)N(CCN(CC)CC)Cc1cc2cc3c(cc2[nH]c1=O)OCCO3	1.2	-0.3	-0.7	4.3*	0.0
COC(=O)c1ccc(NC(=O)C[n+]2ccccc2)cc1	3.9	4.5	1.8*	0.3	-0.4
Cc1cccnc1NC(=O)Nc1cccc(F)c1	10.9*	4.0	-0.1	1.7	2.3
CC(C)n1c(O)c(N=NC(=O)C2COc3ccccc3O2)c2ccccc21 (stereo unspecified)	-1.7	3.1	1.1*	-0.5	-0.1
O=C1/C(=C\c2cccnc2)CCc2ccccc21	11.7*	-0.9	-0.9	0.1	0.6
COc1ccc(-c2cc(C(F)F)n3ncc(C(=O)N4CCc5ccccc54)c3n2)cc1	-2.2	-0.5	-1.4	-1.0	-0.1
O=C(OC12CCCN(C1)/C(=C/c1ccncc1)C2)C1CCCCC1 (stereo unspecified)	-4.8	-5.2	-2.4	/	-3.6
Clc1cccc(NCc2ccccc2)n1	4.1	0.2	-1.3	4.9*	-1.1
Oc1ccc(CNc2cccnc2)c2cccnc12	1.2	-0.4	-1.3	/	/
C[C@@H]1C=CCCO[C@]12C(=O)N(Cc1ccc(Br)cc1)c1cccc(Br)c12	-0.2	-2.7	-0.7	/	0.1
COc1ccc(-c2cc(C(=O)N3CCN(C(c4ccccc4)c4ccccc4)CC3)no2)cc1	/	/	/	0.4	/
CCCc1cc(=O)n2[nH]c(-c3ccc(C)cc3)cc2n1	6.4	2.0	-0.1	2.0	4.0*
CN(C)CCn1c2c(c(SCC(=O)N3CCc4ccccc43)nc1=O)CCCC2	-1.3	1.2	0.5	-0.6	-0.8
CCOC(=O)c1cnc(SCC(=O)c2ccc(C)cc2)nc1N	2.8	-1.5	-1.0	-0.5	0.2
CCSc1nnc(SCC(=O)NC2CCCCC2)s1	0.2	0.0	-1.3	-0.1	-0.5
SMILES	hgDAF12 agonist	hcDAF-12 act	ssDAF12 agonist	DAX1 inh-1	DAX1 inh-2
Cc1ccc(C(=O)NCCSC(C)(C)C)cc1	10.8*	4.6	0.4	2.2	4.0*
COc1cc(/C=C/C(=O)NC(=O)c2ccccc2O)ccc1O	0.2	3.5	-0.5	2.2	2.5
Cc1cccnc1NC(=O)Nc1ccccc1	4.8	1.9	-0.5	3.6	1.1
Cc1nn(-c2ccc(F)cc2)c2sc(C(=O)OCC(=O)N3CCC(C)CC3)cc12	1.1	0.8	-1.0	6.3*	-0.9
CCOc1ccc2nc(NC(=O)CN3C(=O)C4CCCCC4C3=O)sc2c1 (stereo unspecified)	5.9	0.3	-0.9	-0.1	3.7*
COC(=O)[C@]12C[C@H](CC(=O)N3CCCC3)C(=O)N(Cc3ccco3)C1=C[C@H](COCc1ccccc1)O[C@@H]2C	1.1	-0.4	-1.1	/	-1.4
O=C1/C(=C\c2ccc([N+](=O)[O-])cc2)CCc2ccccc21	11.4*	3.6	-0.1	2.5	1.0
Clc1cccc(Cc2c(-c3cccc(Br)c3)nc3c4ccccc4ccn23)c1	2.6	6.1*	-0.5	/	1.2
CCOc1ccc2nc(NC(=O)c3ccoc3C)sc2c1	11.0*	6.2*	0.4	-2.6	2.5
CCCCCCCCN1C(=O)[C@@H](CC(=O)NCc2cccs2)C[C@@]2(C(=O)OC)C1=C[C@H](C1CCCC1)O[C@@H]2C	-1.4	2.4	-0.9	/	-0.1
Cc1cccc(NC(=S)NNc2cccc(Cl)c2)c1	1.3	3.3	1.0*	-0.7	-0.2
Cc1cc(Oc2cccnc2)ccc1NC(=O)Cc1c[nH]c2ccccc12	3.0	3.8	-0.5	/	-0.8
CC1(C)CC(=O)c2cnc(N3CCc4ccccc43)nc2C1	7.6	6.4*	0.0	2.8	1.2
O=C(CN1C(=O)NC2(CCCC2)C1=O)Nc1nc2ccccc2s1	4.7	5.8*	0.7	3.5	1.4
c1coc(-c2nn3c(-c4ccco4)nnc3s2)c1	-0.8	-0.7	-0.5	-0.6	-0.1
Cc1cc[n+](CC(=O)Nc2nc3ccccc3s2)cc1	3.8	0.7	1.9*	0.9	0.2
CN(Cc1cn(C)c2ccccc12)C(=S)Nc1cc(F)cc(F)c1	1.9	4.3	1.2*	-0.1	0.1
CC(C)C(=O)Nc1ccc(NC(=O)c2cc3ccccc3o2)cc1	-0.4	-0.6	-1.4	-0.1	0.2
COC(=O)C[C@H]1CC[C@@H]2[C@H](COc3ccc(NC(=O)c4cnccn4)cc3C(=O)N2C)O1	6.7	-2.1	-0.9	/	1.6
CC(C)C[C@H]1CN=C(Nc2ccccc2)N1CC1CCC(C(C)(C)C)CC1 (stereo partly specified)	/	/	/	4.5*	/
C=CCN(CC#Cc1ccccc1)Cc1ccc(OC)cc1	-0.6	1.6	-0.6	/	0.5
O=[N+]([O-])c1ccc2[nH]c(=S)sc2c1	2.8	2.7	2.2*	-1.2	-0.2
CC1(C)CC(=O)C(C2C3=C(CC(C)(C)CC3=O)Oc3c(Br)cc(Br)cc32)=C(O)C1 (stereo unspecified)	11.2*	2.9	0.7	0.8	0.5
O=C(OCc1cn(Cc2c(F)cccc2F)nn1)N1CCCC1	-1.1	-3.0	-0.9	/	-0.4
